Assay results reported in the supplement of paper PMC10849652.
Of roughly 8,800 targets only a part is listed; those with a hit were picked by preference. About 0.5% of all pairs of compound and target were hits.

Columns and labels:
Assay in all cases: log2 fold change, soluble protein after heating vs DMSO (PISA); higher = thermal stabilisation; K562 lysate, 10 uM; active = over 0.2 and 3.5 SD of the protein, either way, in both replicates (recomputed)
[1] = compound: CS(=O)(=O)N1CCN(Cc2cc3nc(-c4cccc5[nH]ncc45)nc(N4CCOCC4)c3s2)CC1 [pictilisib]
Summary of the method: (§1)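 To prepare the extract, K562 pellets were dounce-homogenised in PBS pH 7.4 with 1 mM MgCl2, giving crude material at 1 mg/mL protein. This was treated with 10 μM compound for 30 min, then heated in aliquots for 3 min over 48°C-58°C before pooling and addition of NP-40 to 0.5% at 4°C. Centrifugation at 21,000xg for 90 min left soluble protein in the supernatant, which TMTpro 16plex LC-MS/MS quantified with equalised channel sums. Results are log-two fold changes in thermal stability compared with solvent controls, from duplicates.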

[2] = compound: C[C@@H](Oc1cc(-c2cnn(C3CCNCC3)c2)cnc1N)c1c(Cl)ccc(F)c1Cl [crizotinib]
Summary of the method: as §1

[3] = compound: C[C@H](C1=CC=C(C=C1)C(=O)NC2=C3C=CNC3=NC=C2)N
Summary of the method: as §1

[4] = compound: C[C@H](Nc1ncnc2nc[nH]c12)c1cc2cccc(Cl)c2c(=O)n1-c1ccccc1 [duvelisib]
Summary of the method: as §1

[5] = compound: Cc1cc(Nc2cc(CN3CCOCC3)c3nc(C)c(Cc4ccc(Cl)cc4F)n3n2)n[nH]1 [gandotinib]
Summary of the method: as §1

[6] = compound: Cc1cc(Nc2cc(N3CCN(C)CC3)nc(Sc3ccc(NC(=O)C4CC4)cc3)n2)n[nH]1 [tozasertib]
Summary of the method: as §1

[7] = compound: Cc1ccc(-n2nc(C(C)(C)C)cc2NC(=O)Nc2ccc(OCCN3CCOCC3)c3ccccc23)cc1 [doramapimod]
Summary of the method: as §1

[8] = compound: Cc1ccc(NC(=O)c2ccc(CN3CC[C@H](N(C)C)C3)c(C(F)(F)F)c2)cc1Nc1nccc(-c2cncnc2)n1 [bafetinib]
Summary of the method: as §1

[9] = compound: Cc1cccc(CC(=O)N2CCc3c2ccc(-c2cn(C)c4ncnc(N)c24)c3F)n1
Summary of the method: as §1

[10] = compound: Cc1cn(-c2cc(NC(=O)c3ccc(C)c(Nc4nccc(-c5cccnc5)n4)c3)cc(C(F)(F)F)c2)cn1 [nilotinib]
Summary of the method: as §1

[11] = compound: Cc1nc(Nc2n[nH]c3c2CN(C(=O)N[C@H](CN(C)C)c2ccccc2)C3(C)C)c2sccc2n1
Summary of the method: as §1

[12] = compound: Cc1nc(Nc2ncc(C(=O)Nc3c(C)cccc3Cl)s2)cc(N2CCN(CCO)CC2)n1 [dasatinib]
Summary of the method: as §1

[13] = compound: Cc1ncc(-c2ccnc(Nc3ccc(S(C)(=O)=O)cc3)n2)n1C(C)C
Summary of the method: as §1

[14] = compound: Cn1cc(-c2ccc3c(c2)CCN3C(=O)Cc2cccc(C(F)(F)F)c2)c2c(N)ncnc21
Summary of the method: as §1

[15] = compound: Cn1cc(CNCC2CCN(c3ncc(C(=O)NO)cn3)CC2)c2ccccc21 [quisinostat]
Summary of the method: as §1

[16] = compound: Cn1cncc1[C@@](N)(c1ccc(Cl)cc1)c1ccc2c(c1)c(-c1cccc(Cl)c1)cc(=O)n2C [tipifarnib]
Summary of the method: as §1

[17] = compound: NC(=O)Nc1cc(-c2cccc(F)c2)sc1C(=O)N[C@H]1CCCNC1
Summary of the method: as §1

[18] = compound: NC1(c2ccc(-c3nc4ccn5c(=O)[nH]nc5c4cc3-c3ccccc3)cc2)CCC1
Summary of the method: as §1

[19] = compound: CS(=O)(=O)CCNCc1ccc(-c2ccc3ncnc(Nc4ccc(OCc5cccc(F)c5)c(Cl)c4)c3c2)o1 [lapatinib]
Summary of the method: as §1

[20] = compound: NC(=O)c1cnc(N[C@@H]2CCCC[C@@H]2N)nc1Nc1cccc(-n2nccn2)c1
Summary of the method: as §1

Measured: log2 fold change

ANKRD40 (UniProt Q6AI12)
inactive: [1] -0.116 | [2] -0.022 | [3] -0.018 | [4] -0.171 | [5] -0.032 | [6] 0.249 | [7] -0.027 | [8] -0.149 | [9] -0.067 | [10] -0.04 | [11] -0.115 | [12] 0.197 | [13] 0.071 | [14] -0.064 | [15] -0.161 | [16] 0.137 | [17] -0.001 | [18] -0.119

ALG13 isoform 2 (UniProt Q9NP73)
inactive: [3] 0.054 | [5] -0.088 | [9] 0.106 | [10] 0.142 | [11] -0.082 | [13] -0.066 | [16] 0.371

ALG3 (UniProt Q92685)
Chain of UniProt Q92685 (Q92685 whole entry, looked up): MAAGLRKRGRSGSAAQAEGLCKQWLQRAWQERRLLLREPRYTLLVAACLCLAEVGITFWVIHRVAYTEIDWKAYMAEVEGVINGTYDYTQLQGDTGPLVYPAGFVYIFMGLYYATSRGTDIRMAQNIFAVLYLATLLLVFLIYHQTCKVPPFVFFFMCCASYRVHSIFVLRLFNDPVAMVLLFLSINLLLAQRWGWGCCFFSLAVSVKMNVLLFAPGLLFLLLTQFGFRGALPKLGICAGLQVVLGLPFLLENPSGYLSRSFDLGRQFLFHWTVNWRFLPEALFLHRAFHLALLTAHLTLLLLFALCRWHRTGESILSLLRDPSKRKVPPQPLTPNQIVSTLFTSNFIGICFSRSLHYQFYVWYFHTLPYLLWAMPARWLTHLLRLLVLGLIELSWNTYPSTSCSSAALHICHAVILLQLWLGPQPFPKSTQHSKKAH
inactive: [19] -0.069 | [1] 0.031 | [2] -0.057 | [3] -0.15 | [4] -0.104 | [5] 0 | [6] -0.04 | [7] 0.037 | [8] -0.061 | [9] 0.261 | [12] -0.049 | [14] 0.068 | [15] 0.077 | [17] -0.017 | [20] 0.092 | [18] -0.036

ACAT1, A0A5F9ZHJ0
inactive: [3] -0.151 | [5] -0.075 | [9] 0.208 | [10] -0.176 | [11] 0.063 | [13] 0.024 | [16] 0.07

ACYP2 (UniProt P14621)
Chain of UniProt P14621 (P14621 whole entry, looked up): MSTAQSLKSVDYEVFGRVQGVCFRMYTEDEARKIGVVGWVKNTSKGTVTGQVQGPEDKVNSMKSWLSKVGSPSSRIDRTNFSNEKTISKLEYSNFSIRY
inactive: [19] -0.049 | [1] -0.065 | [2] 0.082 | [3] 0.217 | [5] -0.076 | [7] -0.024 | [8] -0.002 | [9] -0.105 | [10] -0.008 | [11] -0.079 | [13] 0.097 | [15] -0.047 | [16] 0.009 | [17] -0.009 | [20] -0.026 | [18] 0.019

ALDH18A1 isoform 2 (UniProt P54886)
inactive: [2] 0.127 | [4] 0.088 | [7] -0.134 | [12] 0.089 | [14] 0.181 | [15] 0.397 | [17] -0.093

ANP32E (UniProt Q9BTT0)
inactive: [19] -0.026 | [1] 0.003 | [2] 0.007 | [3] -0.017 | [4] 0.015 | [5] 0.013 | [6] 0.041 | [7] -0.017 | [8] -0.003 | [9] -0.032 | [10] 0.075 | [11] 0.025 | [12] 0.015 | [13] 0.028 | [14] -0.038 | [15] 0.016 | [16] -0.02 | [17] -0.011 | [20] -0.065 | [18] 0.023

ABI1 isoform 6 (UniProt Q8IZP0)
inactive: [19] 0.007 | [6] -0.061 | [20] 0.113

ACTG1 (UniProt K7EM38)
inactive: [19] -0.08 | [6] 0.207 | [20] 0.171

ALKBH7 (UniProt Q9BT30)
inactive: [2] -0.049 | [3] 0.289 | [4] 0.091 | [5] 0.08 | [6] -0.045 | [7] -0.062 | [9] 0.187 | [10] -0.039 | [11] -0.04 | [12] -0.017 | [13] -0.452 | [14] -0.226 | [15] 0.006 | [16] 0.107 | [17] 0.044 | [18] -0.099

ADAM17 (UniProt P78536)
inactive: [1] 0.032 | [2] 0.051 | [3] 0.008 | [4] 0.024 | [5] 0.054 | [6] -0.015 | [7] -0.06 | [8] 0.019 | [9] 0.099 | [10] -0.093 | [11] -0.151 | [12] -0.032 | [13] 0.021 | [14] 0.054 | [15] 0.01 | [16] 0.039 | [17] 0.002 | [18] -0.012

ABCA3 (UniProt Q99758)
Chain of UniProt Q99758 (Q99758 whole entry, looked up): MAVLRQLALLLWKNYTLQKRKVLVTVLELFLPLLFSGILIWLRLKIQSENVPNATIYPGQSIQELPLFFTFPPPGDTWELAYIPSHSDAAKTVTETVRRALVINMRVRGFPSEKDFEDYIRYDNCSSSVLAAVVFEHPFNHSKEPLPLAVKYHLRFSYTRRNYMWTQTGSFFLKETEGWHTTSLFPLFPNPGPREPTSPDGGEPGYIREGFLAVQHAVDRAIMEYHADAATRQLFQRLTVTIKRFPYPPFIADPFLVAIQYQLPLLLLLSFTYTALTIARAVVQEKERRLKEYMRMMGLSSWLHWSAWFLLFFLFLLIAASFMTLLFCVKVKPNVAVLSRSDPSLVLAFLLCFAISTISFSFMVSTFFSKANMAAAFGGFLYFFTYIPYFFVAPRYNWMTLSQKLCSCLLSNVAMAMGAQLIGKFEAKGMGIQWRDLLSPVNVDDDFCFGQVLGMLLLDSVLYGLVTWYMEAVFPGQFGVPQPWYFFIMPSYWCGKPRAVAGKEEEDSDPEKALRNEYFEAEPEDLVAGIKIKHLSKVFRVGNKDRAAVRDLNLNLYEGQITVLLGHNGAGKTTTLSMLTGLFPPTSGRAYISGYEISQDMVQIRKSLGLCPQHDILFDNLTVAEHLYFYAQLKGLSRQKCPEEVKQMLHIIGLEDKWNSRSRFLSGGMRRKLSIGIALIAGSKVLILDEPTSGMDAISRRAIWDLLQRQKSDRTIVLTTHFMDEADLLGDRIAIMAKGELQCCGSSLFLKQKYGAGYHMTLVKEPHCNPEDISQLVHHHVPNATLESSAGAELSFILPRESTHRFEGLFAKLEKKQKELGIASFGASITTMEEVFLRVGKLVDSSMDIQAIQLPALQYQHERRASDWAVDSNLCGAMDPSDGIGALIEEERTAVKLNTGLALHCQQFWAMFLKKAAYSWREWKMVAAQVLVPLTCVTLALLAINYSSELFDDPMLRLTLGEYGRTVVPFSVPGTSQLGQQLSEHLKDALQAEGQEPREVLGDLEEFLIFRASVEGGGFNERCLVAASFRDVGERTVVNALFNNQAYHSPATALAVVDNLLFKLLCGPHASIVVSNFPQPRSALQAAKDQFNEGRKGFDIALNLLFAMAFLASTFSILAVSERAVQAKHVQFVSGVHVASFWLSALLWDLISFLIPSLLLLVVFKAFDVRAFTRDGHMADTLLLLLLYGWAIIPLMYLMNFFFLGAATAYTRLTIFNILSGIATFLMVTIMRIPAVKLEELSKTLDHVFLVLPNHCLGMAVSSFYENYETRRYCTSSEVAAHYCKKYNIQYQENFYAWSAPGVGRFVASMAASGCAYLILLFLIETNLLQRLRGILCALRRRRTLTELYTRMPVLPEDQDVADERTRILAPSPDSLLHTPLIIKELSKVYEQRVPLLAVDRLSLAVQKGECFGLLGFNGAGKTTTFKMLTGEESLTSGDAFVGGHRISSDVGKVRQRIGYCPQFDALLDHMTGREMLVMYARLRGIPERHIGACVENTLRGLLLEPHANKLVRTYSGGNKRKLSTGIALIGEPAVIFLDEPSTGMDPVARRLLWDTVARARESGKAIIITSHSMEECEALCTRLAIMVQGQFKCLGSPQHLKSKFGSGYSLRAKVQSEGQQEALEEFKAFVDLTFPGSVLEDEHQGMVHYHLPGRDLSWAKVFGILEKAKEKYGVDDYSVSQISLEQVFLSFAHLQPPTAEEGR
inactive: [19] 0.025 | [1] -0.028 | [3] -0.156 | [4] 0.061 | [5] 0.113 | [6] -0.16 | [7] 0.203 | [8] -0.006 | [9] -0.075 | [12] 0.044 | [14] -0.066 | [15] 0.08 | [17] -0.092 | [20] 0.001 | [18] -0.019
active: [2] -0.469

AIMP2 isoform 2 (UniProt Q13155)
inactive: [19] -0.058 | [1] -0.148 | [2] -0.036 | [7] -0.019 | [8] -0.082 | [15] -0.106 | [17] 0.067 | [20] 0.017

AGPAT2 (UniProt O15120)
Chain of UniProt O15120 (O15120 whole entry, looked up): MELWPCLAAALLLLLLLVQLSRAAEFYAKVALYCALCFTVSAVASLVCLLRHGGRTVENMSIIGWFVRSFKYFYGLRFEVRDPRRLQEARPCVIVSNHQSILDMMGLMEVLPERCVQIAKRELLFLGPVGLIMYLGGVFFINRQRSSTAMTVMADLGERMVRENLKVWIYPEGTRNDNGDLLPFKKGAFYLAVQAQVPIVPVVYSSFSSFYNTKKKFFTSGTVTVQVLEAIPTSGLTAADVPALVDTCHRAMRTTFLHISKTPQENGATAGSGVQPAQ
inactive: [2] -0.097 | [3] 0.006 | [5] -0.145 | [6] 0.048 | [7] 0.1 | [9] 0.021 | [10] -0.044 | [11] 0.046 | [13] -0.037 | [15] 0.006 | [16] 0.029 | [17] 0.018 | [18] 0.02

AP3D1 isoform 2 (UniProt O14617)
inactive: [19] 0.084 | [3] 0.19 | [5] -0.429 | [9] -0.084 | [10] -0.287 | [11] 0.035 | [13] 0.376 | [16] -0.132 | [20] 0.034 | [18] -0.121

ABL1 isoform 2 (UniProt P00519)
Chain of UniProt P00519 (P00519 whole entry, looked up): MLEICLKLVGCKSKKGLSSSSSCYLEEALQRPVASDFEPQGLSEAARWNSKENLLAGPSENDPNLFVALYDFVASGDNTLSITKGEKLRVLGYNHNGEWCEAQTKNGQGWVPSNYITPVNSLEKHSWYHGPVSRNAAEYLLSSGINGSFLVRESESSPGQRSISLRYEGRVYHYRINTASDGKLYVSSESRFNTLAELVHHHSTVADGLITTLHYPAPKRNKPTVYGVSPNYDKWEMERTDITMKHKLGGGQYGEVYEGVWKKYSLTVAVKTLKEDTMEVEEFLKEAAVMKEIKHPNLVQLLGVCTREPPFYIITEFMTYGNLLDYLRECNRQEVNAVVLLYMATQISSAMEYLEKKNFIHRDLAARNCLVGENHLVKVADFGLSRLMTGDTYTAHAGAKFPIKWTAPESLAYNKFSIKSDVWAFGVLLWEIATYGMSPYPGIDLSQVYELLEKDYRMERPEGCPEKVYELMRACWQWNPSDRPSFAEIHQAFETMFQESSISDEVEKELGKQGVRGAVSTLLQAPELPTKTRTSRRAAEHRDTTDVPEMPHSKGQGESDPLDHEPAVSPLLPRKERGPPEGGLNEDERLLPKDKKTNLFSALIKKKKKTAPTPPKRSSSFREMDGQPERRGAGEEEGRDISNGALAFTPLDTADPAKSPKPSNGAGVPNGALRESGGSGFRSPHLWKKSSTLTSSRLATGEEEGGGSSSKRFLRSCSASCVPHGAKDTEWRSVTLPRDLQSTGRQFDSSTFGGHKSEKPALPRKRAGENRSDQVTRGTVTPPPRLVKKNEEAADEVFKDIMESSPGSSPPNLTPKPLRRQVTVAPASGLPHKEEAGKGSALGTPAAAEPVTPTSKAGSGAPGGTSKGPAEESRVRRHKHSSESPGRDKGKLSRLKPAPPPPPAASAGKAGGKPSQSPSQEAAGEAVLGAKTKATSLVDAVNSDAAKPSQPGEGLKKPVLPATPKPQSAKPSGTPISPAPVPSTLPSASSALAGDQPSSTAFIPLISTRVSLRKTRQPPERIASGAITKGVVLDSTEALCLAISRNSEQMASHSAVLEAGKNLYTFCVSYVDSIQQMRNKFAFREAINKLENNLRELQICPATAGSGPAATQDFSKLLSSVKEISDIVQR
inactive: [19] -0.01 | [1] -0.094 | [3] 0.135 | [4] 0.004 | [5] -0.04 | [9] -0.048 | [11] 0.006 | [13] 0.019 | [14] -0.002 | [15] -0.074 | [16] -0.074 | [17] 0.08 | [20] 0.022 | [18] -0.009

ADD1 isoform 4 (UniProt P35611)
active: [3] -0.745
inactive: [19] -0.006 | [1] -0.168 | [4] 0.029 | [5] 0.556 | [6] -0.044 | [8] 0.097 | [9] 0.563 | [12] -0.017 | [14] -0.075 | [20] -0.109 | [18] -0.274

ABRACL (UniProt Q9P1F3)
Chain of UniProt Q9P1F3 (Q9P1F3 whole entry, looked up): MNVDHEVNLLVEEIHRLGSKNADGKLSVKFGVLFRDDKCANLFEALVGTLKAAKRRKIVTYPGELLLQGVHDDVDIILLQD
inactive: [19] 0.154 | [1] -0.075 | [2] -0.105 | [3] -0.053 | [4] -0.239 | [5] -0.003 | [7] -0.014 | [8] 0.09 | [9] -0.047 | [10] 0.194 | [11] 0.006 | [12] -0.119 | [13] -0.042 | [14] -0.067 | [15] 0.053 | [16] 0.023 | [17] -0.083 | [20] 0.037 | [18] -0.076

ANXA2 (UniProt H0YL33)
inactive: [19] 0.026 | [1] -0.028 | [2] -0.048 | [3] 0.284 | [4] 0.044 | [5] -0.163 | [7] 0.017 | [8] 0.031 | [9] -0.054 | [10] -0.153 | [11] 0.008 | [12] -0.069 | [13] 0.074 | [14] 0.022 | [15] 0.134 | [16] 0.199 | [17] -0.196 | [20] -0.078 | [18] 0.089

ANP32E isoform 3 (UniProt Q9BTT0)
active: [3] -0.843
inactive: [1] -0.012 | [5] 0.213 | [6] 0.165 | [8] -0.14 | [9] 0.439

ABL2 (UniProt P42684)
Chain of UniProt P42684 (P42684 whole entry, looked up): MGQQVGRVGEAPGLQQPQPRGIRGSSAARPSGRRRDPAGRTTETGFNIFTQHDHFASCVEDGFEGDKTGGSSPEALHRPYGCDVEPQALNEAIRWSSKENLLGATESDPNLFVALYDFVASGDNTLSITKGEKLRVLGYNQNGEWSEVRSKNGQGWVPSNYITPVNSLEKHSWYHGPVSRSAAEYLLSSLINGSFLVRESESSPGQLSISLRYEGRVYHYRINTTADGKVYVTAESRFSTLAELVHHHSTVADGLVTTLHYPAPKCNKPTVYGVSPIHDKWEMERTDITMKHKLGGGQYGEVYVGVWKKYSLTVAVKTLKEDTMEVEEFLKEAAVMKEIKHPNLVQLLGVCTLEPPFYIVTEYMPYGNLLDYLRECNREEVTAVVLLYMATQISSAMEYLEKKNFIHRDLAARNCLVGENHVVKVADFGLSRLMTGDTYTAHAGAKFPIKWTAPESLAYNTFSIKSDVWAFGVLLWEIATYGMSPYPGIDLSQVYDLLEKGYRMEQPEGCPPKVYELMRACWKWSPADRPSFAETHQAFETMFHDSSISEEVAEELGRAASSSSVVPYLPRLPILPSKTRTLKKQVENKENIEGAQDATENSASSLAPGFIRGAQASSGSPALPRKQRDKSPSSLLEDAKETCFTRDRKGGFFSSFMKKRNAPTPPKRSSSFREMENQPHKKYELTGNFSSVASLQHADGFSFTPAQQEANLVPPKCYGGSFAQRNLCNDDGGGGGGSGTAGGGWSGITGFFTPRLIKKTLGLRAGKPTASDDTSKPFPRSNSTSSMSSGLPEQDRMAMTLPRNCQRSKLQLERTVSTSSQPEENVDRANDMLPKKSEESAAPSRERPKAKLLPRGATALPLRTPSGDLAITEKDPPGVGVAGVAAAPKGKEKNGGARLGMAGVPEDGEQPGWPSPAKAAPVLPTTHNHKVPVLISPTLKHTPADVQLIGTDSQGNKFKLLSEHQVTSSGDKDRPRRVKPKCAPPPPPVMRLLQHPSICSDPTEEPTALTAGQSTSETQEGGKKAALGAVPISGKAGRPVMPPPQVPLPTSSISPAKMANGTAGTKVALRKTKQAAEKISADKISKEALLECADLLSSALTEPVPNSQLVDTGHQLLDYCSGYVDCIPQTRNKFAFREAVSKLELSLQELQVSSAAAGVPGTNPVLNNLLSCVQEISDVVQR
inactive: [19] -0.053 | [1] -0.029 | [2] 0.367 | [3] -0.216 | [4] 0.079 | [5] 0.228 | [6] 0.273 | [7] -0.04 | [8] 0.439 | [9] 0 | [10] -0.084 | [11] 0.157 | [12] 0.067 | [13] 0.091 | [14] 0.064 | [15] -0.16 | [16] -0.116 | [17] 0.103 | [20] -0.028 | [18] -0.027

ANKRD10 (UniProt Q9NXR5)
inactive: [19] -0.074 | [1] 0.184 | [2] 0.017 | [3] -0.032 | [4] -0.052 | [5] -0.088 | [7] -0.079 | [8] -0.112 | [9] 0.007 | [10] -0.042 | [11] -0.021 | [12] -0.05 | [13] 0.021 | [14] 0.012 | [15] 0.001 | [16] -0.028 | [17] 0.036 | [20] 0.168 | [18] -0.029

ANXA13 isoform 2 (UniProt P27216)
inactive: [19] -0.111 | [1] -0.03 | [2] 0.011 | [3] 0.057 | [4] -0.116 | [7] 0.038 | [8] -0.195 | [9] 0.284 | [10] -0.001 | [11] 0.005 | [12] 0.007 | [13] -0.079 | [14] 0.104 | [15] -0.022 | [16] 0.123 | [17] 0.023 | [20] 0.032 | [18] 0.078
active: [5] 0.545
